Screens deposited in PubChem BioAssay by National Center for Advancing Translational Sciences (NCATS).
Pf Dd2 inh – Plasmodium falciparum Dd2 growth inhibition. Potency, µM (series often up to 28.9 µM), inactives show at the top dose activity, negative = inhibition, most hits filed as inhibitors. AID 1347417. P. falciparum Dd2 growth, SYBR Green, 72 h. hit rate 4.3% among 120,000; active = well fitted inhibition curve with a large enough effect;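 note: plate controls were DMSO vehicle for no effect and reference drug for full effect; nearly all actives have a fitted effect of over 65% in size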
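Readout: SYBR Green fluorescence, 485 nm excitation, 535 nm emission, after ~16 h lysis at 37C. Before that, Dd2-infected red cells (2.5% hematocrit) grew 72 h with compound, 29 uM top final concentration.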
* = called active by the depositor; i = inactive; [ ] = another dose, or the depositor's remark. This excerpt belongs to a sample that is enriched for hits. Potency is the fitted concentration of half-maximal effect.

SMILES	Pf Dd2 inh
O=C(NCc1cccs1)c1nc(-c2cccc(C(F)(F)F)c2)c2cnccn12	1.8µM*
CCOC(=O)c1c(C)[nH]c(C)c1S(=O)(=O)NCC(=O)N1CCN(c2ccccc2F)CC1	i
O=C(c1ccc2c(c1)N(Cc1c(F)cccc1Cl)C(=O)c1ccccc1S2)N1CCC2(CC1)OCCO2	10µM*
CCOc1ccccc1NC(=O)CSc1nc2c(oc3ccccc32)c(=O)n1Cc1ccco1	-28%
O=C(Nc1ccccc1C(F)(F)F)[C@@H]1COCC(=O)N1Cc1ccc(F)cc1	3%
Cc1ccc(-c2c(C(=O)N3CCN(c4cccc(C)c4)C(C)C3)oc(=O)c3ccccc23)cc1 (configuration not stated)	4.5µM*
CN(C)c1cccc(C(=O)Nc2ccc3c(N4CCOCC4)ncnc3c2)c1	-22%
COc1ccc(CN2C(=O)[C@@H]3C[C@@H](CN3C3CCN(C)CC3)Oc3ccccc32)cc1	10µM*
COCC(=O)N1CCC2(CC1)CC(=O)N(c1ccccc1)c1ccccc1O2	-5%
COC(=O)CNC(=O)N1CC(c2nc(CCOc3cccc(C)c3)no2)C1	-15%
COc1cccc(CNC(=O)c2nc(Cn3nc(C)c(Br)c3C)no2)c1	1%
Cc1cc(C)n(CC(=O)Nc2ccc(F)c(F)c2)c(=O)c1C#N	100%[5.79 µM]
CCn1cc(S(=O)(=O)N2CCC3(CC2)CN(C(C)=O)CC3COC)cn1 (configuration not stated)	i
COC(=O)c1ccc(Nc2nnc(-c3ccc(C)c(S(=O)(=O)N4CCN(C)CC4)c3)c3ccccc23)cc1	1.6µM*
Cc1ccc(NC(=O)Cn2c(C)cc3nc4n(c(=O)c32)CCCCC4)c(Cl)c1	i
CCc1ccccc1N1C(=O)N(CC(=O)c2ccc(OC)cc2)c2ccccc2S1(=O)=O	-29%
Cc1ccc(Cn2c(=O)n(-c3ccccc3)c(=O)c3ccc(C(=O)NCc4ccco4)cc32)cc1	-16%
CCOC(=O)C1=C(C)N=C2SC=C(CC(=O)NC3CC3)N2C1c1ccccc1C (configuration not stated)	-2%
COc1cc(SC)ccc1C(=O)N[C@@H]1C=C(C(=O)N[C@H](CC(C)C)C(N)=O)C[C@@H](O)[C@@H]1O	4%
CCc1ccccc1NC(=O)CCn1nc(C)c2c(C)n(-c3ccccc3)nc2c1=O	-24%
Cc1ccc2nc(CSc3nnc(NC(=O)c4cccc(Br)c4)s3)cc(=O)n2c1	20%
Cc1oc(-c2ccc(C(=O)Nc3cccc(C(F)(F)F)c3)cc2)nc1CSc1ccccc1	11µM*
Cc1ccc(CNC(=O)CSc2ncc(S(=O)(=O)c3ccc(Br)cc3)c(=O)[nH]2)cc1	50%
Cc1cccc(CN(C(=O)c2ccco2)c2ccc(CC(=O)N3CCCC3)cc2)c1	i
O=C(NCc1cccnc1)c1cccnc1N1CC2CC(C1)[C@H]1CCCC(=O)N1C2 (some centres not stated)	30%
SMILES	Pf Dd2 inh
COc1ccccc1CN1CCc2nc(C(=O)Nc3ccccc3)oc2CC1	11µM*
Cn1cc(CN2CCN(C(c3ccccc3)c3ccccc3)CC2)cc1C#N	3.2µM*
CN(C)C(=O)CC1CCOC2(CCNCC2)C1 (configuration not stated)	7%
Cc1cc(Nc2cccc(C)c2C)n2cnnc2n1	-6%
CO[C@H]1C(=O)N(C(C)C)[C@H]1C1CCN(C(=O)c2cccc(C#N)c2)CC1	13%
O=C(C1CC1)N1C[C@@H]2OCC(=O)N(Cc3ccccn3)[C@@H]2C1	21%[44.1 µM]
Cc1ccc(OCC(=O)Nc2c(C(=O)c3ccccc3)oc3ccccc23)cc1C	31%
CCCNC(=O)c1ccc2nc(CCc3ccccc3)oc2c1	4%
CCOC(=O)c1ccc(NC(=O)CSc2nc3cc4ccccc4cc3[nH]2)cc1	-7%
O=C(NCc1ccccn1)c1cccc(OC2CCN(c3cnccn3)CC2)c1	-10%
O=C(c1cnccn1)N1CCC2(CC1)CC(OCC1CC1)CCO2 (configuration not stated)	55%
CCC(=O)N1CCCCCCn2c(nnc2-c2ccc(F)cc2)CC1	-8%
CCn1c(-c2ccccc2)nn(CC(=O)NCc2ccc3nonc3c2)c1=O	1%
Cc1ccc(C)c(C(=O)N2CCCC(n3cc(-c4noc(C)n4)nn3)C2)c1 (configuration not stated)	i
O=C(CCNS(=O)(=O)c1cccc2nsnc12)NCc1ccccc1	28%
O=C(NC1CC1)c1cc(C2CC2)nc2onc(C3CCNCC3)c12	6%
CC(C)Oc1cccc(-c2nnc(CCC(=O)NCCc3cccs3)c(=O)[nH]2)c1	3%
COc1ccc(C(=O)N2CCCC2c2nc(C3CCOCC3)no2)cn1 (configuration not stated)	42%
COc1ccc(N2CCN(C(=O)CSc3nc(-c4ccc(C(C)C)cc4)no3)CC2)cc1	0.28µM*
CCCOc1cc(C)c2c(c1C)C[C@H]([C@H](C)C(=O)NCCOC)CC2	-9%[44.1 µM]
